Compounds with a hit are over-represented: about 6.7% of the library has one in this group of screens.
T cruzi growth-1: blocks T. cruzi growth in NIH3T3 culture. 77,000 tested, 5.9% active. inhibition, % at 8.34 µM. AID 624255. T. cruzi beta-gal in NIH3T3, GalScreen luminescence, 90 h;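 active = mean inhibition above about 93%, with at least 55% of replicates each passing it, limit read from the data, passing the limit was not always enough; inconclusive = only one of those two conditions holds; inactive = neither condition holds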
C diff growth: inhibitors of Clostridium difficile growth | Clostridium difficile clinical isolate growth, OD600, 24 h; stronger effect = lower value | 86,000 tested, 0.25% active | growth activity, negative = inhibition, % at 16 µg/mL (by protocol) | AID 1259249;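 active = mean growth activity at or below -80% and every replicate also at or below -80%; inconclusive = mean at or below -80% but some replicate above -80%; inactive = mean growth activity above -80%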
Pf Dd2 growth: P. falciparum Dd2 growth inhibition; SYBR Green, 72 h; stronger effect = lower value; 94,000 tested, 2.3% active; activity change, % at 10 µM; AID 1159554; in the data active = activity change below about -80%; inconclusive = no clear call, values can overlap the other calls
T cruzi growth-2: inhibitors of T. cruzi proliferation | T. cruzi beta-gal in NIH3T3, GalScreen luminescence, 90 h | AID 651739 | 5,600 tested, 72% active | inhibition, % at 8.35 µM | shares compounds with T cruzi growth-1;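 active = mean replicate inhibition above about 95% and at least 55% of replicates individually reaching it, limit read from the data; inconclusive = only one of the two criteria is met; inactive = neither criterion is met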
T cruzi growth-3: Trypanosoma cruzi proliferation inhibition. shares compounds with T cruzi growth-1. T. cruzi beta-gal in NIH3T3, GalScreen luminescence, 90 h. inhibition, % at 2.09 µM. 5,600 tested, 21% active. AID 651740;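 active = mean inhibition above about 95%, with at least 55% of replicates also reaching it, limit read from the data; inconclusive = meets just one of the two conditions; inactive = meets neither condition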
NIH3T3 tox: cytotoxicity in mouse NIH/3T3 fibroblasts | cytotoxicity (signal decrease), % at 8.35 µM | 5,600 tested, 14% active | shares compounds with T cruzi growth-1 | NIH/3T3 viability, CellTiter-Glo ATP luminescence, 90 h;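 active = mean signal decrease across replicates above about 35% based on untreated-well scatter, with enough replicates individually passing, limit read from the data; inconclusive = no rule stated though some were filed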
3T3 cytotox 2: kills mouse NIH/3T3 fibroblasts. shares compounds with T cruzi growth-1. NIH/3T3 viability, CellTiter-Glo ATP luminescence, 90 h. inhibition, % at 24.9 µM. 5,600 tested, 56% active;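 active = mean loss of cell viability signal at or above a set limit, and enough replicates individually reaching it; inconclusive = meets only the mean limit or only the replicate share; inactive = meets neither condition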
Numbers stand for hits; ! = not active in a repeat.

What do the screens show for `C[C@H](CO)N1C[C@H](C)[C@@H](CN(C)C(=O)Nc2ccccc2)Oc2ccc(NS(=O)(=O)c3ccc(F)cc3)cc2CC1=O`?
T cruzi growth-1: inactive; C diff growth: inactive; Pf Dd2 growth: inactive

How did C[C@@H](NC(=O)C[C@@H]1C[C@@H]2c3cc(NC(=O)C4CCC4)ccc3O[C@@H]2[C@H](CO)O1)c1ccccc1 do in these assays?
T cruzi growth-1: inactive; C diff growth: inactive; Pf Dd2 growth: inactive

What do the screens show for `O=C(C[C@@H]1CC[C@H]2[C@@H](COC[C@H](O)CN2Cc2ccc(Oc3ccccc3)cc2)O1)N1CCN(c2ccccc2)CC1`?
T cruzi growth-1: 130; C diff growth: inactive; Pf Dd2 growth: inactive; T cruzi growth-2: 102; T cruzi growth-3: inactive; NIH3T3 tox: 38; 3T3 cytotox 2: 101

How did C[C@@H]1CN([C@@H](C)CO)C(=O)c2cc(NC(=O)Nc3cccc4ccccc34)ccc2O[C@@H]1CN(C)Cc1ccccc1 do in these assays?
T cruzi growth-1: inactive; C diff growth: inactive; Pf Dd2 growth: inactive

How did CN1C(=O)c2cc(NC(=O)c3cnccn3)ccc2OC[C@H]2O[C@@H](CC(=O)N[C@H]3CCN(Cc4ccccc4)C3)CC[C@@H]21 do in these assays?
T cruzi growth-1: inactive; C diff growth: inactive; Pf Dd2 growth: inactive

How did CCCC(=O)Nc1ccc2c(c1)C(=O)N(C)[C@H]1CC[C@H](CC(=O)NCCOC)O[C@@H]1CO2 do in these assays?
T cruzi growth-1: inactive; C diff growth: inactive; Pf Dd2 growth: inactive

How did Cc1ccccc1-c1ccc2c(c1)O[C@@H](CN(C)C(=O)Nc1ccc(C(F)(F)F)cc1)[C@H](C)CN([C@H](C)CO)S2(=O)=O do in these assays?
T cruzi growth-1: 101; C diff growth: inactive; Pf Dd2 growth: inactive; T cruzi growth-2: inactive; T cruzi growth-3: 98; NIH3T3 tox: 51; 3T3 cytotox 2: 104

What do the screens show for `C[C@H](CO)N1C[C@H](C)[C@H](CN(C)S(=O)(=O)c2ccc(Cl)cc2)OCc2cnnn2CCCC1=O`?
T cruzi growth-1: inconclusive; C diff growth: inactive; Pf Dd2 growth: inactive; T cruzi growth-2: inactive; T cruzi growth-3: inactive; NIH3T3 tox: inactive; 3T3 cytotox 2: inactive

Results for C[C@H](CO)N1C[C@H](C)[C@@H](CN(C)Cc2ccc(Cl)c(Cl)c2)Oc2ccc(NC(=O)Cc3cn(C)c4ccccc34)cc2C1=O ?
T cruzi growth-1: inactive; C diff growth: inactive; Pf Dd2 growth: inactive

What do the screens show for `COc1ccc(NC(=O)N(C)C[C@H]2Oc3ccc(NC(=O)c4ccncc4)cc3C(=O)N([C@@H](C)CO)C[C@@H]2C)cc1`?
T cruzi growth-1: inactive; C diff growth: inactive; Pf Dd2 growth: inactive

How did C[C@@H]1CN([C@@H](C)CO)C(=O)c2cc(NC(=O)Nc3ccc4c(c3)OCO4)ccc2O[C@@H]1CN(C)Cc1ccc(Cl)c(Cl)c1 do in these assays?
T cruzi growth-1: inconclusive; Pf Dd2 growth: inactive; T cruzi growth-2: 97; T cruzi growth-3: inactive; NIH3T3 tox: 57; 3T3 cytotox 2: 90

Results for C[C@H](CO)N1C[C@H](C)[C@@H](CN(C)S(=O)(=O)c2cccs2)OCCCC[C@H](C)Oc2ccc(NS(=O)(=O)c3cn(C)cn3)cc2C1=O ?
C diff growth: inactive; Pf Dd2 growth: inactive

Results for CCCC#Cc1ccc2c(c1)O[C@H](CN(C)Cc1cncnc1)[C@H](C)CN([C@H](C)CO)S2(=O)=O ?
T cruzi growth-1: inactive; C diff growth: inactive; Pf Dd2 growth: inactive

How did C[C@@H]1CCCCO[C@H](CN(C)S(=O)(=O)c2cn(C)cn2)[C@@H](C)CN([C@@H](C)CO)C(=O)c2cc(NC(=O)Nc3ccc(F)cc3)ccc2O1 do in these assays?
T cruzi growth-1: inactive; Pf Dd2 growth: inactive

How did C[C@H](CO)N1C[C@H](C)[C@@H](CN(C)CC2CCCC2)Oc2cc(C#CC3CC3)ccc2S1(=O)=O do in these assays?
T cruzi growth-1: inconclusive; Pf Dd2 growth: inactive; T cruzi growth-2: 104; T cruzi growth-3: inactive; NIH3T3 tox: inactive; 3T3 cytotox 2: 105

Results for CCC(=O)N1CC2(CCN(C(=O)Nc3ccc(F)cc3)CC2)c2c([nH]c3cc(OC)ccc23)[C@@H]1CO ?
C diff growth: inactive; Pf Dd2 growth: inactive

What do the screens show for `COc1ccc(NC(=O)Nc2ccc3c(c2)C(=O)N([C@@H](C)CO)C[C@H](C)[C@H](CN(C)C(=O)Nc2ccc4c(c2)OCO4)OCCCC[C@H](C)O3)cc1`?
T cruzi growth-1: inconclusive; C diff growth: inactive; Pf Dd2 growth: inactive; T cruzi growth-2: 108.4; T cruzi growth-3: inactive; NIH3T3 tox: inactive; 3T3 cytotox 2: inactive

What do the screens show for `O=C([C@H]1[C@H](CO)[C@H]2Cn3c(cccc3=O)[C@H]2N1CC1CCCCC1)N1CCOCC1`?
C diff growth: inactive; Pf Dd2 growth: inactive

What do the screens show for `C[C@@H]1CN([C@H](C)CO)C(=O)c2c(c3ccccc3n2C)-c2ccccc2CO[C@@H]1CN(C)S(=O)(=O)c1ccccc1F`?
T cruzi growth-1: inactive; C diff growth: inactive; Pf Dd2 growth: inactive

How did C[C@@H]1CN([C@H](C)CO)C(=O)CCCn2nncc2CO[C@@H]1CN(C)S(=O)(=O)c1cccc(F)c1 do in these assays?
T cruzi growth-1: 143.7!; C diff growth: inactive; Pf Dd2 growth: inactive; T cruzi growth-2: 102.9; T cruzi growth-3: inactive; NIH3T3 tox: inactive; 3T3 cytotox 2: inactive

Results for O=C(C[C@@H]1CC[C@H]2[C@@H](COC[C@@H](O)CN2Cc2ccc(Oc3ccccc3)cc2)O1)N1CCOCC1 ?
T cruzi growth-1: inactive; Pf Dd2 growth: inactive

What do the screens show for `C[C@@H]1CN([C@H](C)CO)C(=O)c2cccc(NC(=O)c3ccc(-c4nccs4)cc3)c2O[C@H]1CN(C)S(=O)(=O)c1ccc(F)cc1`?
T cruzi growth-1: inactive; C diff growth: inactive; Pf Dd2 growth: inactive

Results for CC(C)C#Cc1ccc2c(c1)O[C@@H](CN(C)C(=O)c1cccnc1)[C@H](C)CN([C@H](C)CO)S2(=O)=O ?
T cruzi growth-1: inactive; C diff growth: inactive; Pf Dd2 growth: inactive

How did C[C@H]1CCCCO[C@@H](CN(C)S(=O)(=O)c2ccc(F)cc2)[C@@H](C)CN([C@@H](C)CO)C(=O)c2cc(NS(=O)(=O)c3ccc(Cl)cc3)ccc2O1 do in these assays?
T cruzi growth-1: 100; C diff growth: inactive; Pf Dd2 growth: inactive; T cruzi growth-2: 104; T cruzi growth-3: inconclusive; NIH3T3 tox: inactive; 3T3 cytotox 2: inactive

How did O=C(C1=C[C@@H](C2CC2)C[C@@H](OCc2ccc(CO)cc2)O1)N1CCCC1 do in these assays?
C diff growth: inactive

How did C[C@H]1CN([C@@H](C)CO)C(=O)c2cc(NC(=O)NC3CCCCC3)ccc2O[C@@H]1CN(C)Cc1ccc2c(c1)OCO2 do in these assays?
T cruzi growth-1: inactive; C diff growth: inactive; Pf Dd2 growth: inactive

What do the screens show for `C[C@@H]1CN([C@H](C)CO)S(=O)(=O)c2ccc(C#Cc3ccccc3)cc2O[C@@H]1CN(C)C`?
T cruzi growth-1: inactive; C diff growth: inactive; Pf Dd2 growth: inactive

Results for COCC#Cc1ccc2c(c1)O[C@H](CN(C)Cc1ccncc1)[C@H](C)CN([C@@H](C)CO)S2(=O)=O ?
T cruzi growth-1: inactive; C diff growth: inactive; Pf Dd2 growth: inactive

What do the screens show for `Cc1cc(C(=O)Nc2ccc3c(c2)C(=O)N(C)[C@H]2CC[C@@H](CC(=O)NCc4ccc(-c5ccccc5)cc4)O[C@H]2CO3)no1`?
T cruzi growth-1: inactive; C diff growth: inactive
